Results on 29 compounds are retold here after ChEMBL document CHEMBL4513216, “Probing the Open Global Health Chemical Diversity Library for Multistage-Active Starting Points for Next-Generation Antimalarials” (ACS Infect Dis, 2020).

The whole screen tested about 69,000 compounds, of which about 8,600 (12%) showed an effect of 50% or more. What follows is part of a selection rich in strong results, with near analogues and random picks from the rest.

In the experiment the test system is Plasmodium berghei. Put plainly: Screen against P. berghei liver stage (PbLuc), transformed with Luciferase, at 10uM. Format: functional, HepG2. Conditions: tested at 10 uM.
Consider `Cc1ccc(-c2nc(C3CCN(C(=O)c4cnn(C)c4)CC3)no2)cn1`, for which the INHIBITION turned out to be 30.5%. The same measure for `COCC(=O)NCCCn1ncc2c(C)cccc21`: 20.1%; for `COc1ccc(NC(=O)CN2CCS(=O)(=O)CC2)cn1`: -2.55%. On to `CCS(=O)(=O)N1CC[C@H]2O[C@H](c3nc(C)no3)CC[C@H]21`, for which the INHIBITION is 18.2%. Then `NCc1cnc(Nc2ccccc2)nc1`, with 23.1%. `O=C(c1cscn1)N1CCn2cnc(COCC3CC3)c2C1`: the INHIBITION was determined as -6.23%. The same measure for `O=C(NCC1CCCO1)c1coc(Cn2cnc3ccccc32)n1` (centres undefined): 69.1%; for `Cc1nc(N)nc(C)c1CC(=O)NCc1ccc2nonc2c1`: 61.2%. The same measure for `CCCc1n[nH]c(C2CN(CCC(F)(F)F)CCO2)n1` (centres undefined): 29.7%. The same measure for `O=S(=O)(c1cccnc1)N1C[C@H]2CC[C@@H](C1)N(Cc1ccccn1)C2`: 31.7%. In the case of `COc1ccc2c(ccn2CCC(=O)Nc2n[nH]c(CC(C)C)n2)c1`, the INHIBITION stood at 46.7%. The same measure for `COCCCNC(=O)NCc1cccn1Cc1ccccc1C`: 60.7%; for `COCCC(=O)N1CC2(CCN(Cc3cccc(Cl)c3)CC2)C1`: 15.9%. The same measure for `OCC1CCN(c2ccc(NCc3ccsc3)nc2)CC1`: 54.4%; for `CN1CCC2(CCCN(C(=O)c3cncn3C)C2)CC1`: 29%. Then `CC(C)c1nc(C2CCCN(C(=O)c3ccc4[nH]nnc4c3)C2)no1` (centres undefined), with -6.14%; and `Cc1cc(C)n(C2CCCN(C(=O)CCCc3ccccn3)C2)n1` (centres undefined), with 16.9%; and `COc1ccc(C(=O)N2CCN(CCO)CC2)c(F)c1`, with -61.4%. As to `N#Cc1ncn(CCC(=O)Nc2cccc(Cl)c2)n1`, the INHIBITION was determined as 39.5%. For `Cc1cccc(CN2C[C@@H]3COC[C@]3(CNC(=O)C3CC3)C2)c1`, the INHIBITION is recorded as 35.8%. Then `c1cc(CN(CCCn2ccnc2)Cc2ccoc2)ccn1`, with 24.7%; and `CSc1ccc(CN(C(=O)c2cc[nH]n2)C2CC2)cc1`, with 59.1%. The same measure for `COc1ccc(CNc2c(N3CCN(C(C)=O)CC3)c(=O)c2=O)cc1`: 54%; for `C=C(C)COc1ccccc1CNCCc1cc(O)nc(C)n1`: 7.65%; for `CCN1CC2(CC1=O)CN(C(=O)c1ccco1)CCN(C(=O)N(C)C)C2` (centres undefined): 5.14%. The same measure for `O=C(NCc1ccc(CN2CCCC2)cc1)NCc1ccon1`: 20.4%; for `CN(C)CCN(Cc1ccc(Cl)cc1)C(=O)c1ccncc1`: 10.6%. In the case of `CCc1nc(C(=O)N2CCCC2)nn1-c1ccccc1Cl`, the INHIBITION is listed as 67.3%. Then `CNc1cc(C2CCN2c2ncccn2)nc(C)n1` (centres undefined), with 15.5%.
